# Hits are enriched below; roughly 3.2% of the tested compounds scored in any of these assays.
# TMEM16A act: mouse TMEM16A channel activation, primary screen; Q8BHY3; HEK293 TMEM16A/YFP-H148Q/I152L, iodide quench fluorescence; stronger effect = lower value; B-score at 10 µM; hit rate 0.3% among 340,000; AID 623877;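 active means fluorescence-ratio B-score plate-corrected deviation score at least 3 library SD below zero, with starting fluorescence score within 5 deviations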;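 further: channel opened by trigger with iodide after compound preincubation; score built on the fluorescence ratio of max minus min over baseline; more negative score means more quench and so TMEM16A activation or potentiation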
# Target sequence (Q8BHY3 whole entry, looked up): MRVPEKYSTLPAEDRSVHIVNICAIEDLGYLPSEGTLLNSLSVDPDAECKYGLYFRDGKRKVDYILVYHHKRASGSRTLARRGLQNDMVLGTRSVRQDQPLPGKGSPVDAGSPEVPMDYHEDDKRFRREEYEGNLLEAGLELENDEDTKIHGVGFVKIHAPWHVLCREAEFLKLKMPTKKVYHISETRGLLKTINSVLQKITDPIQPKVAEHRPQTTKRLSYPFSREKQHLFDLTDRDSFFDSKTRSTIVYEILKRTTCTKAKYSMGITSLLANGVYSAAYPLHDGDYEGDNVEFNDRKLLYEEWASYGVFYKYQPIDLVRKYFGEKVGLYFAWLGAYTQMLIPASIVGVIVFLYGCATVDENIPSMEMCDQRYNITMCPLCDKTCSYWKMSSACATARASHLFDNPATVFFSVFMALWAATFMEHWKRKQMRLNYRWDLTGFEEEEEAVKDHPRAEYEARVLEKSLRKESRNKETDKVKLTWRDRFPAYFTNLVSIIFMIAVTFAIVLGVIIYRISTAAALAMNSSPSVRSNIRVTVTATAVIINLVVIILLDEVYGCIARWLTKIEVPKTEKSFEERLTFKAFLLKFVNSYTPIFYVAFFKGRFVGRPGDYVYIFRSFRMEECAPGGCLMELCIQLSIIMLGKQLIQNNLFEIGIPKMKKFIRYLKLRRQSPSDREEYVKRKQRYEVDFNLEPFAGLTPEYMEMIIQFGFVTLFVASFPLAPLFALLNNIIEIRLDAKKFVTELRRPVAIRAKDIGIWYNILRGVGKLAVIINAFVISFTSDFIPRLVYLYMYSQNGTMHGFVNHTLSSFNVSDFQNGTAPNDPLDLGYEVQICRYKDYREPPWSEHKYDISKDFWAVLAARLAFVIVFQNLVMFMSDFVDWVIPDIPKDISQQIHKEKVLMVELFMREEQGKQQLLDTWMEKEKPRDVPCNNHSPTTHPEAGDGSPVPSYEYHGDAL
# CHT PAM: allosteric activators of human choline transporter CHT | Q9GZV3 | CHT-expressing cells, membrane potential dye, choline EC20; stronger effect = higher value; LV-AA mutant CHT in HEK293 cells | B-score at 10 µM | hit rate 0.49% among 310,000 | AID 488977;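 active means initial fluorescence not abnormally high and integrated response B-score, plate-corrected, over 3 SD above library mean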
# ANO1 block: mouse TMEM16A channel inhibition, primary screen; hit rate 1.2% among 310,000; HEK293 TMEM16A/YFP iodide influx fluorescence, ionomycin; normalized B-score (activity score, 25-100; higher = stronger inhibition) at 10 µM;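 active means ratio plate-corrected score three or more library SD toward inhibition, starting fluorescence score within five deviations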;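 further: score derived from kinetic fluorescence span divided by baseline fluorescence per well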
# Kir21 block: inhibitors of mouse Kir2.1 inward-rectifier potassium channel; P35561; B-score at 10 µM; hit rate 0.85% among 310,000; HEK293-Kir2.1, FluxOR thallium flux fluorescence; stronger effect = lower value; AID 1672;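 active means fluorescence ratio B-score at or below minus 3 SD of library scores, with starting-brightness B-score within 2 SD, cut at about -4.2 in these data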;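 further: channel flux triggered by added potassium and thallium sulfate stimulus; B-score of peak minus minimum fluorescence over baseline after thallium stimulus; more negative B-score means stronger Kir2.1 block with less thallium influx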
# Rce1 inh: inhibitors of yeast Ras-converting enzyme | AID 2563 | calls only | Q03530 | hit rate 0.27% among 290,000 | yeast membranes, quenched prenylated peptide cleavage fluorescence;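 active means fall in fluorescence gain of 50% or more versus controls, with final raw signal at or below 3038400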;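 further: plate controls were neutral control wells for no effect and wells lacking membranes for full effect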
# CHT inh: inhibits the human high affinity choline transporter; Q9GZV3; CHT-expressing cells, membrane potential dye, choline response; stronger effect = lower value; B-score at 10 µM; hit rate 0.86% among 310,000;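 active means B-score over 3 SD under the library average, and starting fluorescence ratio not unusually high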;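 further: choline stimulus applied at its EC90 after an EC20 pre-addition; B-score computed on integrated fluorescence ratio after choline addition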
# Starred values were filed as active, the others as inactive; i = inactive; . = no result given; + = active, no number.
SMILES,TMEM16A act,CHT PAM,ANO1 block,Kir21 block,Rce1 inh,CHT inh
O=C(COC(=O)C1CC(=O)N(Cc2ccco2)C1)c1ccc(OC(=O)c2ccccc2)cc1 (stereo not drawn),i,i,i,-6.2*,i,i
CCN(CC)C(=O)c1sc2c(c1C)c(=O)n(-c1ccc(C)c(C)c1)c(=O)n2CC(=O)NCC1CCCO1 (stereo not drawn),i,i,i,-1.5,i,i
CC(C)C[C@H]1CN=C(Nc2ccccc2)N1CCc1cccc(F)c1,-5.2*,.,.,.,.,.
N#CC(c1ccccc1)N(CCCCl)C(=O)c1ccccc1 (stereo not drawn),i,i,i,-4.6*,i,i
Cc1cc[n+](-c2[nH]c(=O)sc2/C=N/N=C(\[O-])c2ccncc2)cc1C,i,i,i,-0.55,i,i
O=C(CSc1ccc(F)cc1)NCCSc1ccccc1,i,i,i,-1.7,i,i
COc1ccc2nc3ccccc3[n+]([O-])c2c1,-10*,.,.,.,.,.
CCN(C(=O)COC(=O)c1ccc(S(=O)(=O)N2CCCc3ccccc32)cc1)C1CCS(=O)(=O)C1 (stereo not drawn),i,i,i,-1.6,i,i
CC(C)COc1cccc(C(=O)N(C)CC(=O)Nc2cccc3ccccc23)c1,i,.,.,.,.,.
CCc1ccc(S(=O)(=O)NCc2csc(-c3ccccc3)n2)s1,i,i,i,-6.3*,i,i
O=C(O)CNS(=O)(=O)c1ccc(Br)s1,i,i,i,-1.1,i,i
O=C(/C=C/c1ccc(O)c(O)c1)c1ccccc1O,i,i,100*,-0.84,i,i
CC(C(=O)Nc1ccc(F)cc1Cl)N1CCN(S(=O)(=O)c2cccs2)CC1 (stereo not drawn),-21*,.,.,.,.,.
Cc1nc2ccccn2c1C(=O)N/N=C/c1ccccc1,i,i,i,1.2,i,i
COc1ccc(C(=O)C2CCCN(C(=O)CCc3scnc3C)C2)c(C)c1 (stereo not drawn),i,i,i,-1.7,i,i
N#CC1=C(SCc2ccccc2)NC(=O)CC1c1ccccc1 (stereo not drawn),i,i,i,-11*,i,i
COCCN(Cc1cccs1)S(=O)(=O)c1ccc(-c2ccc(=O)[nH]n2)s1,i,i,i,-0.44,i,i
CC1CCC(C(C)C)C(OC(=O)Cn2c(-c3ccc(Br)cc3)[n+](C)c3ccccc32)C1 (stereo not drawn),i,i,i,-15*,i,i
N#CC(C(=O)NCCc1ccccc1)c1nc2ccccc2nc1N1CCCCC1 (stereo not drawn),i,i,100*,0.45,i,i
Cc1ccn2cc(-c3cccc(NC(=O)C(C)C)c3)nc2c1,i,i,i,0.57,.,i
CSCC(=O)NC1CCCc2c1cnn2-c1ccc(C)c(C)c1 (stereo not drawn),i,i,i,-0.57,i,i
O=C(CN1CCCc2ccccc21)NCCc1ccc(F)cc1,i,i,i,-6.5*,i,i
CN(C)c1ccc(/C=C2\N=C(C(C)(C)C)OC2=O)cc1,i,i,i,-0.46,i,i
O=C(CCCc1nc2ccccc2s1)NNC(=O)CCN1CCN(Cc2ccccc2)CC1,-22*,i,i,-2.4,i,i
CCOC(=O)Cc1csc(NS(=O)(=O)c2ccc(SC)cc2)n1,i,i,i,1.9,i,i
SMILES,TMEM16A act,CHT PAM,ANO1 block,Kir21 block,Rce1 inh,CHT inh
COc1cc(NC(=O)C/C(C)=N/NC(=O)c2cccc(O)c2)c(OC)cc1Cl,i,i,i,0.71,+,i
COc1ccc(S(=O)(=O)N2CCOC2CNC(=O)C(=O)NCc2ccccn2)cc1C (stereo not drawn),i,i,i,1.2,i,i
NC(=O)C1(N2CCCCC2)CCN(C(=S)Nc2ccccc2)CC1,i,i,i,-0.03,i,i
COc1ccccc1CNC(=O)CSCc1cnn(-c2ccccc2)c1-n1cccc1,i,i,i,-5.8*,i,i
C#CC[N+](C)(C)CCCCCCCCCC,i,i,i,-0.15,i,i
Cc1ccc(OCC(=O)Nc2ccc(S(=O)(=O)N3CCOCC3)cc2)c(Br)c1,i,i,i,-0.23,+,i
CN(C)Cc1c(O)ccc2ccccc12,i,i,i,0.69,i,i
